What was measured:
[1] = target: T1, Ephrin type-A receptor 3 (Homo sapiens) (UniProt P29320); conditions: at 10 µM
T1 sequence (whole entry): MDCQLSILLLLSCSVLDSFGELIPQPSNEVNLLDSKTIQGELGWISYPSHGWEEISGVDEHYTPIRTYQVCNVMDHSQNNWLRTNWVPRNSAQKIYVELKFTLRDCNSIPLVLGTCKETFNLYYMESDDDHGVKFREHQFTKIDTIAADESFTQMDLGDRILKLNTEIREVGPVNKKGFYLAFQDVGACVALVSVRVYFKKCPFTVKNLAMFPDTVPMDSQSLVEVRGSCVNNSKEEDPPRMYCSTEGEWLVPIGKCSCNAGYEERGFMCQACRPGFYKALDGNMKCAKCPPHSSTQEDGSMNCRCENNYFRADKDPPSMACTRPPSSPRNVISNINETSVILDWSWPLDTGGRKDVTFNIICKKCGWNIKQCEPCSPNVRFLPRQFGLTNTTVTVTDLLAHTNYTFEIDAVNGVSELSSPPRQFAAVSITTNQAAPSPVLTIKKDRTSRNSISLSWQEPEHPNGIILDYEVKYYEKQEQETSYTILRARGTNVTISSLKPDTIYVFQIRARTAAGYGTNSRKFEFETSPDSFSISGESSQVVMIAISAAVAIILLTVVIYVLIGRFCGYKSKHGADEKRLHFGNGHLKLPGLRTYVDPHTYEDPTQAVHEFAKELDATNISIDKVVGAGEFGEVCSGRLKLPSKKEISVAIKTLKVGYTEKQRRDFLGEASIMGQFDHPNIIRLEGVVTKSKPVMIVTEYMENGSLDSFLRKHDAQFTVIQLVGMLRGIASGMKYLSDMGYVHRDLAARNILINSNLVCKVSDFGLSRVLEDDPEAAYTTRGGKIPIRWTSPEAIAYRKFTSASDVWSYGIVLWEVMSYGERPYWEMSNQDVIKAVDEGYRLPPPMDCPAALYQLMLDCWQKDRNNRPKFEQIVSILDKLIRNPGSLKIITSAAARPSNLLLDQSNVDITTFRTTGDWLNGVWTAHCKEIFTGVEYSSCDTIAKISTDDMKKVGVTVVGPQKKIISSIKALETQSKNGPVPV

[2] = target: Ephrin type-A receptor 4 (Homo sapiens) (UniProt P54764); conditions: at 1 µM
[3] = target: Ephrin type-A receptor 4 (Homo sapiens) (UniProt P54764); conditions: at 10 µM
[4] = target: Ephrin type-A receptor 5 (Homo sapiens) (UniProt P54756); conditions: at 1 µM
[5] = target: Ephrin type-A receptor 5 (Homo sapiens) (UniProt P54756); conditions: at 10 µM
[6] = target: Ephrin type-A receptor 7 (Homo sapiens) (UniProt Q15375); conditions: at 1 µM
[7] = target: Ephrin type-A receptor 7 (Homo sapiens) (UniProt Q15375); conditions: at 10 µM
[8] = target: T2, Ephrin type-A receptor 8 (Homo sapiens) (UniProt P29322); conditions: at 1 µM
T2 sequence (whole entry): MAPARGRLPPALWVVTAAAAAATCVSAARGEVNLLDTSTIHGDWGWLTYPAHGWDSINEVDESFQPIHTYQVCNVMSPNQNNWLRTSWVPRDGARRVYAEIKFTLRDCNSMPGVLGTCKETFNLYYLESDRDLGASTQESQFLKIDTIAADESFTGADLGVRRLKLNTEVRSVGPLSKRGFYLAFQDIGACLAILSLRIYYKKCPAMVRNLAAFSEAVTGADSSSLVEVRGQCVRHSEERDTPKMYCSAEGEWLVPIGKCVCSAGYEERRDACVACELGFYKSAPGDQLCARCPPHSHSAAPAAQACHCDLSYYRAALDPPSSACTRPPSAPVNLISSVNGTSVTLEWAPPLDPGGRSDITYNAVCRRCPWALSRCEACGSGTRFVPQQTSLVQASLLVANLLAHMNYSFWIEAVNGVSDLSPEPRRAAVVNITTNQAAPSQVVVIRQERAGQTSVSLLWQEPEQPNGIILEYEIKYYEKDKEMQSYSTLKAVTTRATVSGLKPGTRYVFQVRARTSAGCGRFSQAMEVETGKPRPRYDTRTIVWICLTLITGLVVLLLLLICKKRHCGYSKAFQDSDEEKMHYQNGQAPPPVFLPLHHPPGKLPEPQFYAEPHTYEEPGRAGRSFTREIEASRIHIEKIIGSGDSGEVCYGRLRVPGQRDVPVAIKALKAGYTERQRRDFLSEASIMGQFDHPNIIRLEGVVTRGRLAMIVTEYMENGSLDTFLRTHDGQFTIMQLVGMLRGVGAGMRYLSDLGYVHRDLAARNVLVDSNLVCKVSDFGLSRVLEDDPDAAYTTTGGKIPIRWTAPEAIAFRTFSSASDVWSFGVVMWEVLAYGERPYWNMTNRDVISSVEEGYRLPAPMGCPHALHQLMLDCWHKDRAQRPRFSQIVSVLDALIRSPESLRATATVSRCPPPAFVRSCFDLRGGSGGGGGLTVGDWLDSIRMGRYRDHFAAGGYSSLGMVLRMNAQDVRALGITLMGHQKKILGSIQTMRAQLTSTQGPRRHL

[9] = target: T2, Ephrin type-A receptor 8 (Homo sapiens); conditions: at 10 µM
[10] = target: T3, Ephrin type-B receptor 1 (Homo sapiens) (UniProt P54762); conditions: at 1 µM
T3 sequence (whole entry): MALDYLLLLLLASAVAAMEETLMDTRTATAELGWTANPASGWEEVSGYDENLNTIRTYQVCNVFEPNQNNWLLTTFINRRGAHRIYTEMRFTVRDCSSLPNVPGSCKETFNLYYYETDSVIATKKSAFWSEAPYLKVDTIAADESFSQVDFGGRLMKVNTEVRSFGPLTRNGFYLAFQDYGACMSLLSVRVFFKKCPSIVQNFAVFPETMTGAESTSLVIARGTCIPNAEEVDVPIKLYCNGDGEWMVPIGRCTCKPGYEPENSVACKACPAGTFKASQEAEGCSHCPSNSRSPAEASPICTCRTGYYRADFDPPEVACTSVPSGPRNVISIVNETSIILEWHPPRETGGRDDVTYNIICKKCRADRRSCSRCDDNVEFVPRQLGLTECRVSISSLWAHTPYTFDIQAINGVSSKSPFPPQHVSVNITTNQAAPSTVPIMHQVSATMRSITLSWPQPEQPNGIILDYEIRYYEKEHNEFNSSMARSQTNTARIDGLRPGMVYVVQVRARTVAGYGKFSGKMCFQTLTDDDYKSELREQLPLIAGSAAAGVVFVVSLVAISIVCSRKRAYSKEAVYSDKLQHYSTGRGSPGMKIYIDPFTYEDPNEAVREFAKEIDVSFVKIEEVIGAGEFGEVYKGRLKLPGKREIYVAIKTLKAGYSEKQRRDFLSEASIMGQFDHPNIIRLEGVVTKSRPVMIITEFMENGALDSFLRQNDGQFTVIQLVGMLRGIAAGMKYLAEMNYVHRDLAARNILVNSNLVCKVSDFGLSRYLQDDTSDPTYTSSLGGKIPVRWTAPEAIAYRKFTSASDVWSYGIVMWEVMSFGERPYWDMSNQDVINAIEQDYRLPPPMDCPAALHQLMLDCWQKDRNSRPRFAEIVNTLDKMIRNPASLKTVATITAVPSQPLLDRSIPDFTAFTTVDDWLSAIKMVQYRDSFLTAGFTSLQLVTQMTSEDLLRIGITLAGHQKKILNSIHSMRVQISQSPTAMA

Sequence of Ephrin type-A receptor 7 (Homo sapiens) (Q15375 28-998 limits assumed): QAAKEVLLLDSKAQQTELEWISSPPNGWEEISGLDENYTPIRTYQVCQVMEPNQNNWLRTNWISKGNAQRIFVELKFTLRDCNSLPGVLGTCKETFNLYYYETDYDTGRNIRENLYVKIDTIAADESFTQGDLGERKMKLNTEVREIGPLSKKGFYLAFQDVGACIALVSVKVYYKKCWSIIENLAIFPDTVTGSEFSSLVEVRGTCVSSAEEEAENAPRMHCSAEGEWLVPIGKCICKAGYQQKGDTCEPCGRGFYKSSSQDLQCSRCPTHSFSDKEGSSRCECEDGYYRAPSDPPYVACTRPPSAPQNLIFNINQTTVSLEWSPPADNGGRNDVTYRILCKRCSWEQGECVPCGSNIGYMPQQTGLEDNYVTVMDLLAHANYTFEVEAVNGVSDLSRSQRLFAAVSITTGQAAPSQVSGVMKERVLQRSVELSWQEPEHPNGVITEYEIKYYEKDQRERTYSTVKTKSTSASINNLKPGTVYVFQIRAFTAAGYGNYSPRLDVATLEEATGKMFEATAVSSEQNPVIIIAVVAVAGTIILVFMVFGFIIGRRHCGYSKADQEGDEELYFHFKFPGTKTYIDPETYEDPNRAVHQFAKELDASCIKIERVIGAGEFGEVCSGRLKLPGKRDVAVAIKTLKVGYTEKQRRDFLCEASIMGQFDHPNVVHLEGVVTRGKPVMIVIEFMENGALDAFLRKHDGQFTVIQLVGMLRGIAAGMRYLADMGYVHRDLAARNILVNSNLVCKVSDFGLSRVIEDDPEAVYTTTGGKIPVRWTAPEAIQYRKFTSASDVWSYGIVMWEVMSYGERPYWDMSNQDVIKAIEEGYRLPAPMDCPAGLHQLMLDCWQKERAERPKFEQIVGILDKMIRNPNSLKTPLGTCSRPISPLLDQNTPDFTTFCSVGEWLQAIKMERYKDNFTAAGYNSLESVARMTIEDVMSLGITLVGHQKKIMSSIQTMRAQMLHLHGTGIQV
Sequence of Ephrin type-A receptor 4 (Homo sapiens) (P54764 whole entry): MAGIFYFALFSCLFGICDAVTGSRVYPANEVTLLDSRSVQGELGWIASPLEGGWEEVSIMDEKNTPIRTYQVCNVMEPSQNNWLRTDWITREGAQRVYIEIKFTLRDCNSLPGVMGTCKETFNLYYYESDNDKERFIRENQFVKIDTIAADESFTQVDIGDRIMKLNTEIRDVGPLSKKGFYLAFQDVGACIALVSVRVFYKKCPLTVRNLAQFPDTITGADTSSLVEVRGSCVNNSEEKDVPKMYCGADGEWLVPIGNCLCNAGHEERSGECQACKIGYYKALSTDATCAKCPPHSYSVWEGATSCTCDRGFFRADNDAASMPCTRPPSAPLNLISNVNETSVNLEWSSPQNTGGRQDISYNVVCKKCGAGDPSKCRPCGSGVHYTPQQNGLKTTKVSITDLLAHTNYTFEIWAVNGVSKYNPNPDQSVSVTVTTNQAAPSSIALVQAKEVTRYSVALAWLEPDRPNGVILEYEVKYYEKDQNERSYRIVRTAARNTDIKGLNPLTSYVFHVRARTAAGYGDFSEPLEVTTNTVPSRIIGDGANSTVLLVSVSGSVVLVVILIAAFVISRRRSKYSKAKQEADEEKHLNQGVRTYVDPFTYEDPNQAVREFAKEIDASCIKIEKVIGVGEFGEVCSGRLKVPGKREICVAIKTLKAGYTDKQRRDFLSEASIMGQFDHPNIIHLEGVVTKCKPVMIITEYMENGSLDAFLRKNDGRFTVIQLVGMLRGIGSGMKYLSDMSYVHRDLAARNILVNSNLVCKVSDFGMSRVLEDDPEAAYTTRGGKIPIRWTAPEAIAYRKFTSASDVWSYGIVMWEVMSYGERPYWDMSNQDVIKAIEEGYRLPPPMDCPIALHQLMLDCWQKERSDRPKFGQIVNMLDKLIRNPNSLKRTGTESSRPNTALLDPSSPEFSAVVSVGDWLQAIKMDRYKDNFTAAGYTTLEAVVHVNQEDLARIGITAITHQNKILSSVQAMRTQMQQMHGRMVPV
Sequence of Ephrin type-A receptor 5 (Homo sapiens) (P54756 whole entry): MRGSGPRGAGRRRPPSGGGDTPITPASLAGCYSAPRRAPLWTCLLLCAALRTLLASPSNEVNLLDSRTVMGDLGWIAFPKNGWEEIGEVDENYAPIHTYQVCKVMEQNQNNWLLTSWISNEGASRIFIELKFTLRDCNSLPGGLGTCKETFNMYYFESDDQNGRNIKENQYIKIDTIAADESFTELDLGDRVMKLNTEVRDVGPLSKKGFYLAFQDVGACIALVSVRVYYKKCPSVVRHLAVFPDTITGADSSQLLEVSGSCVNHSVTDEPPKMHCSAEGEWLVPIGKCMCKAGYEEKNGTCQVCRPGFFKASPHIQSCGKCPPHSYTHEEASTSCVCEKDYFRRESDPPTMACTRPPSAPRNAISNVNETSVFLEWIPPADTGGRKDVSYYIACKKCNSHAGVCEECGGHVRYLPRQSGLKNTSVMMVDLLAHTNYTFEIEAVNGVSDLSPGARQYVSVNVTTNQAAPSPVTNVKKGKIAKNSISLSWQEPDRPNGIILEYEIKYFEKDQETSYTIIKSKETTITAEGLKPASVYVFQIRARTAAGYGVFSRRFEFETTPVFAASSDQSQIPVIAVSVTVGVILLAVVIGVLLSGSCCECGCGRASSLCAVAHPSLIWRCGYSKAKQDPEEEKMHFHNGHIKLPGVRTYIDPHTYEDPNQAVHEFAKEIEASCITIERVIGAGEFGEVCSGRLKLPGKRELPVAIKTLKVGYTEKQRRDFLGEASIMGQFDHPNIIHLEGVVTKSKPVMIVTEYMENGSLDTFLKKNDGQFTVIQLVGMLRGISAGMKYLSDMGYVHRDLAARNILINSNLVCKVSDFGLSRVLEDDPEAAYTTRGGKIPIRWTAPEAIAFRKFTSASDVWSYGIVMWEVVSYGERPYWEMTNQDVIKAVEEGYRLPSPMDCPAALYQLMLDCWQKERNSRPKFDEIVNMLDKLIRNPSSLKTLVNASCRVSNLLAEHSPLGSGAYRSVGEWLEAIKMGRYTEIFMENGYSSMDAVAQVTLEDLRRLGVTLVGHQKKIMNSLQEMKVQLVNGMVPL

## Nc1ccc2ncnc(NCCc3ccc(Oc4ccccc4)cc3)c2c1
[1]
  residual activity: 92%
[2]
  residual activity: 125%
[3]
  residual activity: 104%
[4]
  residual activity: 110%
[5]
  residual activity: 113%
[6]
  residual activity: 112%
[7]
  residual activity: 100%
[8]
  residual activity: 104%
[9]
  residual activity: 99%
[10]
  residual activity: 114%
